Source: PubChem
Hedgehog inh: Hedgehog pathway signaling inhibitors, primary screen, luminescence, Shh-LIGHT2 cells, Gli-luciferase | Shh-LIGHT2 Gli-luciferase reporter, 30 h | inhibition, % (test concentration not listed) | 22,000 tested, 2.1% active;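 active means mean inhibition across valid replicates above about 65%, limit read from the data; inconclusive means mean under the limit, yet half or more replicates past it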;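 further: pathway switched on by Shh-conditioned medium diluted 1 in 25 in low serum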
NOMO-1 viab: NOMO-1 AML cell viability reduction, primary screen, STK33 inhibitor project, CellTiter-Glo luminescence. inhibition, % (concentration not given with the values). 37,000 tested, 7.5% active. NOMO-1 AML viability, 72 h; in the data active means inhibition above about 80%; inconclusive means no clear call, values can overlap the other calls
MITF inhib: inhibitors of MITF, primary screen, MITF inhibitor project, cell-based, luminescence; TRPM1 promoter luciferase, 24 h; AID 2240, 2010; 37,000 tested, 0.28% active; inhibition, % (no concentration beside the values); in the data active means inhibition above about 85%; inconclusive means no clear call, values can overlap the other calls; inactive means below about 68%;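 further: human melanocyte line stably carrying TRPM1 promoter luciferase reporter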
The depositor's hits bear a star; ? = inconclusive; nt = no result shown. An excerpt weighted towards active compounds, which were near 8.1% of everything screened.

SMILES	Hedgehog inh	NOMO-1 viab	MITF inhib
Cc1ccc2oc(-c3ccc(NC(=O)Cn4c(=O)oc5ccccc54)cc3)nc2c1	nt	11	-42
COC(=O)C(C)c1ccc(C(=O)c2cccs2)cc1 (centres undefined)	-35	-6	-22
N/C(=N\S(=O)(=O)c1ccc(Cl)c(Cl)c1)c1ccccn1	-24	22	5
COc1cc(/C=C/C(=O)N2CCC=CC2=O)cc(OC)c1OC	84*	119*	62
COc1ccc(OC)c(NC(=O)c2ccc(C)c(S(=O)(=O)Nc3ccc(C)cc3)c2)c1	nt	103*	51
C[C@@H]1C[C@H]2OCC3=CCC[C@H]([C@]1(CC(O)c1ccoc1)C(=O)O)[C@]32CO (some centres undefined)	-22	120*	19
CCN(CC(=O)Nc1ccccc1C(F)(F)F)S(=O)(=O)c1ccc(C)cc1	nt	23	0
COc1ccc(NC(=O)CCCC(=O)O)cc1	nt	-24	-6
COC(=O)c1ccc(OC(=O)CS(=O)c2ccc(C(F)(F)F)cc2[N+](=O)[O-])cc1 (centres undefined)	nt	109*	26
CC1Oc2ccccc2OC1(O)c1ccc(Br)cc1 (centres undefined)	17	106*	17
C[C@H]1CN([C@@H](C)CO)C(=O)c2cccc(NC(=O)CCCCCC(=O)Nc3ccccc3N)c2O[C@H]1CN(C)CC1CCCCC1	nt	52	11
COc1cccc2cc(C(=O)C3C(=O)C(=O)N(CCc4ccccc4)C3c3cccnc3)oc12 (centres undefined)	nt	-8	-3
O=C(c1cc2ccccc2oc1=O)N(Cc1ccccc1)c1ccccn1	nt	10	-8
C[C@@H]1CN([C@H](C)CO)C(=O)c2cc(NS(=O)(=O)c3ccc(Cl)cc3)ccc2O[C@@H]1CN(C)Cc1ccc(Oc2ccccc2)cc1	33	122*	36
CC1(C)S[C@@H]2[C@H](NC(=O)[C@H](NC(=O)N3CCNC3=O)c3ccccc3)C(=O)N2[C@H]1C(=O)O	-34	-6	-1
O=C(CSC1CC(=O)N(c2ccc(OC(F)(F)F)cc2)C1=O)Nc1ccc(Cl)cc1 (centres undefined)	nt	31	-14
COc1c(OC)c(O)c2c(=O)c(O)c(-c3ccccc3)oc2c1OC	14	58	-53
COc1ccc(C(=O)Oc2c(S(=O)(=O)c3ccccc3)c(C)nn2-c2ccccc2)cc1	nt	116*	4
Cc1noc(C)c1NC(=O)Nc1ccc2c(c1)CC(=O)N([C@@H](C)CO)C[C@@H](C)[C@@H](CN(C)Cc1ccc(C(=O)Nc3ccccc3N)cc1)O2	nt	36	-19
C[C@@H]1CN([C@@H](C)CO)C(=O)Cc2cc(NC(=O)NC3CCCCC3)ccc2O[C@@H]1CN(C)Cc1ccc(Cl)c(Cl)c1	30	111*	48
Cc1cc2nc(-c3ccc(NC(=O)COc4ccc([N+](=O)[O-])cc4)cc3)oc2cc1C	nt	27	-26
COc1ccccc1CCNC(=O)c1cc(-c2ccncc2)nc2ccc(Br)cc12	nt	94*	10
CN(C)CCCNc1c([N+](=O)[O-])c(=O)n(C)c2ccccc12	nt	23	5
S=c1[nH][n+]2c(-c3ccccc3)cc(-c3ccccc3)nc2s1	nt	16	-6
COc1ccc(CN(C)C[C@H]2Oc3ccc(NC(=O)Nc4ccc(C(F)(F)F)cc4)cc3C(=O)N([C@H](C)CO)C[C@@H]2C)cc1	26	104*	-9
